High-throughput results deposited in PubChem BioAssay by National Center for Advancing Translational Sciences (NCATS).
HTT promoter inh – Primary qHTS for Identification of Small Molecule Inhibitors of Huntingtin Promoter Activity; 0.93% of 48,000 active; HEK293 HTT promoter firefly luciferase reporter, 24 h; Potency, µM (top dose mostly 57.5 µM), without a hit: at the highest dose activity change, negative = inhibition, actives largely listed as inhibitors; also: nearly all actives have a fitted effect of over 50% in size
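HEK293 cells carrying firefly luciferase reporters were seeded at 2,500 per well in Opti-MEM and cultured for 24 h. They were then treated with compounds at up to 57.5 uM final for 24 h at 37 degrees C before Dual-Glo luminescence readout.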
HTT-AS promoter – Primary qHTS for Identification of Small Molecule Activators of Huntingtin-Antisense Promoter Activity; 0.24% of 48,000 active; Potency, µM (series often up to 57.5 µM), for the others: at the highest dose activity change, positive = activation, usual class: activators; HEK293 HTT-AS promoter firefly luciferase reporter, 24 h; response scale: percent change from vehicle, -100% = no light; AID 1508624, 2021; also: nearly all actives have a fitted effect of over 55% in size
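Quantitative HTS used concentration series of up to 57.5 uM final on HEK293 luciferase reporter cells, 24 h at 37 degrees C. Readout was Dual-Glo firefly luminescence.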
GALC G270D up – A Novel Cell-Based Assay to Identify Small Molecules for B -Galactocerebrosidase; 145M-Twi-hGALC-G270D cells (Twitcher mouse brain line with human GALC G270D), HMU-beta-Gal fluorescence, 48 h; 0.1% of 45,000 active; Potency, µM (top dose mostly 57.5 µM), most hits filed as activators; AID 1159614, 2016; also: 0% is about no effect; nearly all actives have a fitted effect of over 65% in size
Target sequence (P54803 whole entry G286D): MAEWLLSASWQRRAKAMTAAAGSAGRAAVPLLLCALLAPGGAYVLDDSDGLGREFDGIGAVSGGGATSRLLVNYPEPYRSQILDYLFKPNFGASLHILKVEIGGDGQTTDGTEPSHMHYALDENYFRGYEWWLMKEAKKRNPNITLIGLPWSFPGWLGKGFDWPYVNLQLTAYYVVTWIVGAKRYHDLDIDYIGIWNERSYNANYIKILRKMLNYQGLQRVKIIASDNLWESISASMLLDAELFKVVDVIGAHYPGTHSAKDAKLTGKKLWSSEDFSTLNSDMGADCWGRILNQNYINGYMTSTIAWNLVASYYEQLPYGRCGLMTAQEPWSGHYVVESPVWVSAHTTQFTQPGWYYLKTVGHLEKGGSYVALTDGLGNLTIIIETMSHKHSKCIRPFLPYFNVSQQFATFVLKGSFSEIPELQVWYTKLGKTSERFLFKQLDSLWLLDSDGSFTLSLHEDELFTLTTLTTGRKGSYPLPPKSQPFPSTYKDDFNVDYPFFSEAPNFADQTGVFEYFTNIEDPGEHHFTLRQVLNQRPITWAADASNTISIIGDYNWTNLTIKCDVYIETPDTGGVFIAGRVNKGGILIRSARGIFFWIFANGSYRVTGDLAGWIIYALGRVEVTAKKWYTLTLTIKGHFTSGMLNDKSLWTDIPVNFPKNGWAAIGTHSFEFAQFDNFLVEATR
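Fluorescence readout: HMU-β-gal cleavage by mutant GALC (0.1 mM final, citrate/phosphate pH 5.2 with 1 mg/mL taurocholate), stopped with carbonate/bicarbonate plus Triton X-100. Cells: murine Twitcher 145M-Twi expressing human G270D GALC; qHTS for activators.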
* marks the source's active call; other numbers are inactive results; i = inactive; ? = inconclusive; / = no result shown; [ ] = remark or other dose. Shown are actives, neighbours in structure and some others; about 1.3% of the full set was active somewhere. Calls follow the shape of the dose curve; as a rule, active = well fitted curve in the direction sought with a large enough effect; inconclusive = small, poorly fitted or top-dose-only effect, or another doubt; inactive = no such curve, though single readings can be large; an effect the other way counts as inactive or inconclusive. Potency is read from the fitted curve at half-maximal effect.

SMILES	HTT promoter inh	HTT-AS promoter	GALC G270D up
Cc1nn2c(=O)cc(COC(=O)c3cccc(NC(=O)COc4ccccc4C)c3)nc2s1	3.2µM*	-90%	i
COc1ccc(CNC(=O)CCc2c(C)nc3cc(-c4ccc(OC)cc4OC)nn3c2C)cc1	-17%	-37%	i
COC(=O)c1ccc(NC(=O)CC2Nc3cc(C)c(C)cc3NC2=O)cc1 (stereo not given)	25µM*	-76%	i
Cc1cc([C@@H](C)Nc2ccccc2C(=O)O)c2nc(N3CCOCC3)cc(=O)n2c1	?	-32%[116 µM]	/
COc1ccccc1C(=O)N1CCC(c2noc(-c3ccc(S(=O)(=O)N4CCCC4)cc3)n2)CC1	25µM*	-41%	i
CCCOc1ccc(C(=O)Nc2ccc(-c3cc4ccccc4oc3=O)c(C)c2)cc1	?	-12%	i
O=C(c1ccc(CSc2nc3ccncc3n2Cc2ccccc2F)cc1)N1CCCCCC1	-30%	-13%	i
Nc1ccc(C(=O)N2CC3CC(CN(Cc4ccccc4)C3)C2)cc1	0%	2%	i
CCc1nn2c(=O)cc(COC(=O)c3ccccc3)nc2s1	43%	4µM*	i
Cc1ccccc1Nc1c(-c2cccc(N(C)C)c2)nc2ccc(Br)cn12	46%	11µM*	i
COC(=O)c1ccccc1NC(=O)CSc1n[nH]c(C)n1	-9%	6%	i
Nc1cccc(-c2csc(NC(=O)CCCCCCC(=O)NO)n2)c1	200%	/	/
O=C1NC(O)CCN1[C@@H]1O[C@H](CO)[C@H](O)[C@H]1O (stereo not given in full)	2%	-10%	/
CNC(=O)c1ccccc1Sc1ccc2c(C=Cc3ccccn3)n[nH]c2c1	-13%	?	/
CCOc1ccc(NC(=O)CN2CCSc3ccc(S(=O)(=O)N4CCCC4)cc32)cc1	25µM*	-39%	i
CNCc1ccc(-c2[nH]c3cc(F)cc4c3c2CCNC4=O)cc1	6%	-6%	/
CCCCCCOC(=O)NC(=N)c1ccc(NCc2nc3cc(C(=O)N(CCC(=O)OCC)c4ccccn4)ccc3n2C)cc1	-20%	-30%	i
COc1ccc(Cn2c(CO)cnc2SCc2ccc(F)cc2)cc1	32µM*	-32%	i
COC(=O)c1ccccc1NC(=O)CSc1nc(-c2ccccc2)cc(C(F)(F)F)n1	-26%[11.5 µM]	-20%	10µM*
COc1cc(NC(=O)CN2C(=O)C(c3ccc(Cl)cc3)=NC23CCCCC3)cc(OC)c1	?	-60%	i
O=C(/C=C/N1C[C@@H]2C[C@@H]1CN2c1ccccn1)c1ccccc1O	-11%	/	/
Fc1ccc(-n2ncc3c(NCCCc4ccccc4)ncnc32)cc1	27%	8.9µM*	i
Cc1ccc2nc(-c3ccccn3)c(Nc3ccccc3C)n2c1	35µM*	-75%	i
Nc1c(C(=O)Nc2ccccc2F)sc2nc3c(cc12)CCCCCC3	8%	30%	i
CCN1CCN(c2ccc(Nc3cc(N(C)C(=O)Nc4c(Cl)c(OC)cc(OC)c4Cl)ncn3)cc2)CC1	3%	1%	/
SMILES	HTT promoter inh	HTT-AS promoter	GALC G270D up
CC(=O)c1[nH]c(C)c(C(=O)NCc2ccc(Cl)cc2)c1C	16µM*	-50%	i
C#CCN(C)CC1=Cc2ccccc2Oc2ccccc21	-12%	-16%	/
NC1CCN(c2nc3c(cc2F)c(=O)c(C(=O)O)cn3-c2ccc(F)cc2F)C1 (stereo not given)	23%	2%	i
CCC(=O)O[C@]1(C(=O)COC)[C@@H](C)C[C@H]2[C@@H]3CCC4=CC(=O)C=C[C@]4(C)C3(F)[C@@H](O)C[C@@]21C (stereo not given in full)	-1%	-9%	i
CCOC(=O)CC(NC(=O)CCc1c(C)nc2cc(-c3ccccc3)nn2c1C)c1ccc(C)cc1 (stereo not given)	2.5µM*	-80%	i
COc1ccc2c3n(c(=NC(=O)c4cccnc4)nc2c1OC)CCN3	?	-29%	/
C[C@H](O)[C@@H]1C(=O)N2C(C(=O)O)=C(S[C@@H]3CN[C@H](CNS(N)(=O)=O)C3)[C@@H](C)[C@@H]12	10%	-4%	/
CCCOc1ccn2c(C(C)=O)cc(-c3ccccc3S(C)(=O)=O)c2c1	2%	/	/
